Screening data: PubChem BioAssay, National Center for Advancing Translational Sciences (NCATS)
ELG1 repair inh = ELG1-dependent DNA repair inhibition; hit rate 2.3% among 330,000; HEK293T ELG1-luciferase reporter, luminescence, 16 h; DNA damage induced by 5-fluorouridine; Potency, µM (highest dose often 46.1 µM), without a hit: at the highest dose activity change, negative = inhibition, actives largely listed as inhibitors; also: % is scaled to controls: 0 for no effect and ±100 for the full control effect; nearly all actives have a fitted effect of over 55% in size
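DMSO vehicle served as the neutral condition. Each well held 2,000 cells given 5-fluorouridine plus compound; after 16 hr at 37 °C/5% CO2, ONE-Glo was added and luciferase measured 30 min later.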
Rab9 prom act = activators of Rab9 promoter; Huh7 Rab9 promoter-luciferase reporter, luminescence, 24 h; Potency, µM (series often up to 9.22 µM), for the others: top-dose activation, negative = inhibition, usual class: activators; hit rate 2.8% among 320,000; also: % of control where 0% means no effect; nearly all actives have a fitted effect of over 60% in size
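Cells were plated at 1500 per well in reduced-serum medium with 10% FBS and left 2 h. Compound in DMSO was then added for 24 h at 37 °C. Reporter signal was read by luminescence after 10 min with luciferase detection reagent.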
NPC1 prom act = activates the NPC1 promoter; Huh7 NPC1 promoter luciferase reporter, 24 h; Potency, µM (series often up to 9.22 µM), without a hit: at the top dose activation, most hits filed as activators; hit rate 2.4% among 320,000; also: % of control where 0% means no effect; nearly all actives have a fitted effect of over 60% in size
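Luminescence read-out of NPC1 promoter-driven luciferase in stably transfected Huh7 cells; compounds delivered in DMSO and left 24 h at 37C, 5% CO2, qHTS titration format.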
FLuc counter = inhibits or activates purified firefly luciferase, miR-21 counter-screen | purified FLuc, Km substrates, luminescence inhibition | P08659 | AID 588342 | Potency, µM (highest dose often 57.5 µM), without a hit: top-dose activity change, negative = inhibition, actives largely listed as inhibitors | hit rate 6.9% among 360,000;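 also: plate controls were vehicle for no effect and reference inhibitor for full effect; nearly all actives have a fitted effect of over 55% in size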
Target sequence (P08659 whole entry, looked up): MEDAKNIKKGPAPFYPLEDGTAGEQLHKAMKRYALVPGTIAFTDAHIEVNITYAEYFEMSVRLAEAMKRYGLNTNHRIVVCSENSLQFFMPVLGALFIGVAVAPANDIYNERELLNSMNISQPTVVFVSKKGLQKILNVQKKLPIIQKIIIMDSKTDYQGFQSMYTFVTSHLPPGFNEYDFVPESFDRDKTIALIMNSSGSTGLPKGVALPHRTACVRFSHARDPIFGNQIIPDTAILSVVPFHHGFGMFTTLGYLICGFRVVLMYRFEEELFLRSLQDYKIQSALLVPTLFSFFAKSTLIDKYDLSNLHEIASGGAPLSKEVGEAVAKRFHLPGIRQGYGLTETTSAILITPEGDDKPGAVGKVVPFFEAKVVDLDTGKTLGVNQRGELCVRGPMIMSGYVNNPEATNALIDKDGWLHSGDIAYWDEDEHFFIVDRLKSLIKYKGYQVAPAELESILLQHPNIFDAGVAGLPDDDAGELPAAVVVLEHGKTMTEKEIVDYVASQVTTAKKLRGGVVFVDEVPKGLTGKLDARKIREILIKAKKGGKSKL
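Biochemical qHTS of compounds, final roughly 60 µM downward over six points, against 10 nM purified firefly luciferase using Km concentrations of substrates (10 uM D-luciferin, 10 uM ATP) in Tris acetate pH 7.5 buffer; luminescence output.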
SMN2 splice enh = increases expression of the SMN2 splice variant | AID 1458 | HEK293 SMN2-luciferase splicing reporter, luminescence, 30-36 h | Potency, µM (top dose mostly 46.1 µM), for inactives: at the top dose activity change, positive = activation, actives largely listed as activators | hit rate 2.8% among 210,000; also: % of control where 0% means no effect; nearly all actives have a fitted effect of over 55% in size
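HEK293 cells carry an SMN2 minigene-luciferase reporter in which exon 7 inclusion puts luciferase in frame. Cells were seeded at 2000 cells/well, attached for 10-12 hours, then exposed to compounds for 30-36 hours at 37C before ONE-Glo luminescence.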
ELG1 genotox = induces genotoxicity in HEK293T cells with luciferase-tagged ELG1; HEK293T ELG1-luciferase reporter, luminescence, 16 h; Potency, µM (series often up to 46 µM), for the others: at the highest dose activity change, positive = activation, usual class: activators; hit rate 1.3% among 330,000; AID 504466; also: % of control where 0% means no effect; nearly all actives have a fitted effect of over 60% in size
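Quantitative HTS format in 1536-well plates. HEK293T ELG1-luciferase reporter cells receive test compound and are incubated 16 hr at 37 °C, 5% CO2; ONE-Glo added, 30 min room temperature, then luminescence read.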
Numbers without * were called inactive. Rows were chosen to be rich in hits. Some 9.3% of all compounds tested hit in one or more screens of this group. Calls follow the shape of the dose curve; as a rule, active = well fitted curve in the direction sought with a large enough effect; inconclusive = small, poorly fitted or top-dose-only effect, or another doubt; inactive = no such curve, though single readings can be large; an effect the other way counts as inactive or inconclusive. Potency is read from the fitted curve at half-maximal effect.

How did O=C(Cc1ccccc1)Nc1nc(-c2cccs2)cs1 do in these assays?
ELG1 repair inh: inconclusive; Rab9 prom act: 20%; NPC1 prom act: 25%; FLuc counter: 19µM*; SMN2 splice enh: -7%; ELG1 genotox: 4%

What do the screens show for `COCCn1c(SCC(=O)Nc2ccc(Br)cc2)nc2c([nH]c3ccccc32)c1=O`?
FLuc counter: 1%

Results for COc1ccc(OC)c2sc(N3CCCCC3)nc12 ?
ELG1 repair inh: inconclusive; Rab9 prom act: 21%; NPC1 prom act: 29%; FLuc counter: 19µM*; SMN2 splice enh: inconclusive; ELG1 genotox: 18µM*

How did Cc1ccc(C)n1-c1ccc(C(=O)NN)s1 do in these assays?
ELG1 repair inh: -18%; Rab9 prom act: 4%; NPC1 prom act: -1%; FLuc counter: 0%; SMN2 splice enh: -2%; ELG1 genotox: 1%

Results for COc1cccc(/C=N/Nc2nc(-c3cccnc3)nc3ccccc23)c1 ?
ELG1 repair inh: inconclusive; Rab9 prom act: 13%; NPC1 prom act: 3%; FLuc counter: 1.5µM*; ELG1 genotox: 4%

How did Cc1ccc(N(C(=O)Nc2ccccc2)C2=NCC(C)S2)cc1 (configuration not stated) do in these assays?
ELG1 repair inh: inconclusive; Rab9 prom act: -6%; NPC1 prom act: 0%; FLuc counter: -18%; SMN2 splice enh: -4%; ELG1 genotox: 6%

What do the screens show for `Clc1ccsc1-c1ccnc(-n2cccc2)n1`?
ELG1 repair inh: inconclusive; Rab9 prom act: -2%; NPC1 prom act: 12%; FLuc counter: 17µM*; SMN2 splice enh: 7%; ELG1 genotox: 12%

Results for CCN(CC)C(=O)c1sc2c(c1C)c(=O)n(-c1ccc(C)c(C)c1)c(=O)n2CC(=O)Nc1ccc(OC)cc1OC ?
FLuc counter: -5%

How did C(=N\Nc1nc(-c2cccnc2)nc2ccccc12)/c1ccccc1 do in these assays?
ELG1 repair inh: inconclusive; Rab9 prom act: 19%; NPC1 prom act: 14%; FLuc counter: 1.3µM*; ELG1 genotox: -4%

How did CCOc1ccc(C(=O)COC(=O)c2cc(=O)[nH]c3ccccc23)cc1 do in these assays?
ELG1 repair inh: inconclusive; Rab9 prom act: 2%; NPC1 prom act: -1%; FLuc counter: 1.3µM*; ELG1 genotox: 1%

How did O=c1c(-c2nn[nH]n2)coc2ccc(Cl)cc12 do in these assays?
ELG1 repair inh: -28%; Rab9 prom act: -6%; NPC1 prom act: -2%; FLuc counter: -4%; SMN2 splice enh: 18%; ELG1 genotox: -3%

How did Cc1ccccc1-c1nc2ccccc2o1 do in these assays?
ELG1 repair inh: 28%; Rab9 prom act: -6%; NPC1 prom act: -1%; FLuc counter: 8.5µM*; SMN2 splice enh: -8%; ELG1 genotox: 3%

What do the screens show for `O=C(/C=C/c1ccccc1)N1CCC(Cc2ccccc2)CC1`?
ELG1 repair inh: 0%; Rab9 prom act: 30%; NPC1 prom act: 23%; FLuc counter: 15µM*; ELG1 genotox: 11%

Results for O=C(/C=C/c1ccc2c(c1)OCO2)Nc1ccc(Cl)cn1 ?
ELG1 repair inh: inconclusive; Rab9 prom act: 0.56µM*; NPC1 prom act: 1.1µM*; FLuc counter: 1.9µM*; SMN2 splice enh: 10µM*; ELG1 genotox: 2.1µM*

What do the screens show for `COc1cccc(/C=C/c2[nH]c(=O)[nH]c(=O)c2[N+](=O)[O-])c1O`?
ELG1 repair inh: 1%; Rab9 prom act: 6%; NPC1 prom act: 1%; FLuc counter: 17µM*; ELG1 genotox: 0%

How did CCOC(=O)c1oc2ccccc2c1CN1CC(C)OC(C)C1 (configuration not stated) do in these assays?
ELG1 repair inh: -7%; Rab9 prom act: 0%; NPC1 prom act: 1%; FLuc counter: 0%; ELG1 genotox: -6%

What do the screens show for `Cc1cc(NCCCn2ccnc2)n2nc(C)c(-c3ccc(Cl)cc3)c2n1`?
ELG1 repair inh: inconclusive; Rab9 prom act: 0%; NPC1 prom act: 5%; FLuc counter: 15µM*; ELG1 genotox: -1%

How did Cc1ccc(CCNC(=O)c2ccc(CNS(=O)(=O)c3ccccc3)cc2)cc1 do in these assays?
FLuc counter: -11%; SMN2 splice enh: 7%

What do the screens show for `CC(=O)c1cccc(NC(=O)Cn2c(C)c3cnn(-c4ccccc4)c(=O)c3c2C)c1`?
FLuc counter: -13%; SMN2 splice enh: -7%

How did CCN(Cc1ccccc1)Cc1ccc(OCc2ccccc2)cc1 do in these assays?
ELG1 repair inh: 3%; Rab9 prom act: 1%; NPC1 prom act: 0%; FLuc counter: -14%; ELG1 genotox: -4%

Results for Cc1ccc(/C=C2/SC(=O)N(CC(=O)N3CCOCC3)C2=O)s1 ?
ELG1 repair inh: 26%; Rab9 prom act: -5%; NPC1 prom act: -1%; FLuc counter: inconclusive; SMN2 splice enh: 7%; ELG1 genotox: 5%

How did CCC(NC(=O)CC[C@H]1O[C@@H](n2cc(C)c(=O)[nH]c2=O)C[C@@H]1O)c1ccccc1 (some centres not stated) do in these assays?
ELG1 repair inh: inconclusive; ELG1 genotox: 4%

What do the screens show for `COc1ccc(/C=C/C(=O)NC(=S)Nc2ccc(S(=O)(=O)Nc3cc(OC)ncn3)cc2)cc1`?
ELG1 repair inh: 9%; Rab9 prom act: 5%; NPC1 prom act: -1%; FLuc counter: 15µM*; SMN2 splice enh: 0%; ELG1 genotox: 1%

What do the screens show for `CCCNC(=O)c1ccc(N2CCC3(CC2)CC(c2ccccc2)=NO3)c(N)c1`?
ELG1 repair inh: -17%; Rab9 prom act: -15%; NPC1 prom act: -1%; FLuc counter: -3%; ELG1 genotox: 0%

How did O=C(CCN1C(=O)/C(=C/c2cccs2)SC1=S)N1CCCCC1 do in these assays?
ELG1 repair inh: inconclusive; Rab9 prom act: -21%; NPC1 prom act: -20%; FLuc counter: 15µM*; ELG1 genotox: 7%

What do the screens show for `O=[N+]([O-])c1cccc(C2CC(c3ccccc3)=NN2c2ccccc2)c1` (configuration not stated)?
ELG1 repair inh: 12%; Rab9 prom act: 5%; NPC1 prom act: -4%; FLuc counter: inconclusive; ELG1 genotox: 0%
